The campaign covered roughly 39,000 compounds. About 3,300 (8.5%) were called active. The sample as a whole holds a higher share of actives than the screen did.
What follows are compounds tested on HepG2 (assay: cytotoxicity call (relative viability < 0.9)). Details: 10 µM.

Question: With CNC[C@H]1OCCCC[C@H](C)Oc2ccc(NC(=O)c3ccncc3)cc2C(=O)N([C@H](C)CO)C[C@@H]1C as the compound, how does the cytotoxicity call read?
Answer: inactive

Question: Which cytotoxicity call does the source give for Cc1n[nH]c(N/N=C/c2ccccn2)nc1=O here?
Answer: active

Question: Which cytotoxicity call does the source give for O=C(c1ccccc1F)N1c2ccccc2Sc2ccccc21 here?
Answer: inactive

Question: C[C@H](CO)N1C[C@H](C)[C@@H](CN(C)Cc2ccc(-c3ccccc3)cc2)Oc2ccc(NC(=O)CCCCCC(=O)Nc3ccccc3N)cc2CC1=O was tested. Which cytotoxicity call did it give?
Answer: inactive

Question: Which cytotoxicity call does the source give for C[C@H](CO)N1C[C@H](C)[C@@H](CN(C)C(=O)Nc2ccc3c(c2)OCO3)Oc2c(NC(=O)C3CCOCC3)cccc2C1=O here?
Answer: inactive

Question: How did the cytotoxicity call turn out when NC(=O)CC[C@H]1CCCNC1 was run?
Answer: inactive

Question: For C[C@H]1CN([C@@H](C)CO)C(=O)c2cc(NC(=O)Nc3ccccc3)ccc2O[C@@H]1CN(C)Cc1ccc(C(F)(F)F)cc1, which cytotoxicity call is on record?
Answer: active

Question: Which cytotoxicity call does the source give for C[C@@H]1CN([C@@H](C)CO)C(=O)c2cccc(NC(=O)Nc3ccc(C(F)(F)F)cc3)c2O[C@H]1CN(C)Cc1ccc(C(=O)Nc2ccccc2N)cc1 here?
Answer: active

Question: How did the cytotoxicity call turn out when C[C@H](CO)N1C[C@H](C)[C@H](CN(C)C(=O)c2ccccc2)OCCCC[C@H](C)Oc2ccc(NC(=O)Nc3cccc4ccccc34)cc2C1=O was run?
Answer: inactive

Question: Which cytotoxicity call does the source give for C[C@@H]1CN([C@H](C)CO)C(=O)Cc2cc(NC(=O)c3ccncc3)ccc2O[C@@H]1CN(C)C(=O)Nc1ccc2c(c1)OCO2 here?
Answer: inactive

Question: COCC#Cc1ccc2c(c1)O[C@H](CN(C)C(=O)c1ccccc1)[C@H](C)CN([C@@H](C)CO)S2(=O)=O was tested. Which cytotoxicity call did it give?
Answer: inactive

Question: How did the cytotoxicity call turn out when CCCN(C)C[C@@H]1Oc2cc(C#Cc3ccccc3OC)ccc2S(=O)(=O)N([C@@H](C)CO)C[C@@H]1C was run?
Answer: inactive

Question: Which cytotoxicity call does the source give for COc1ccc(NC(=O)Nc2ccc3c(c2)C(=O)N([C@@H](C)CO)C[C@@H](C)[C@H](CN(C)C(=O)Cc2ccccc2)OCCCC[C@@H](C)O3)cc1 here?
Answer: inactive

Question: How did the cytotoxicity call turn out when COc1cc2c(cc1OC)-c1cc3ccc(OC)c(OC)c3c[n+]1CC2.[Cl-] was run?
Answer: inactive

Question: How did the cytotoxicity call turn out when COc1ccccc1C(=O)Nc1ccc2c(c1)C(=O)N(C)[C@@H]1CC[C@@H](CC(=O)NCCc3ccncc3)O[C@H]1CO2 was run?
Answer: inactive

Question: How did the cytotoxicity call turn out when CN(C)C(=O)C[C@@H]1CC[C@@H]2[C@@H](COc3ccc(NS(=O)(=O)c4cccc(F)c4)cc3C(=O)N2C)O1 was run?
Answer: inactive

Question: COCCOC(=O)N1C(=O)[C@@]2(c3cc(C#Cc4ccc(OC)cc4)ccc31)[C@H](c1ccccc1OCCO)N1[C@H](c3ccccc3)[C@H](c3ccccc3)OC(=O)[C@H]1[C@@H]2C(=O)NC[C@H](O)c1ccccc1 was tested. Which cytotoxicity call did it give?
Answer: inactive

Question: How did the cytotoxicity call turn out when C[C@H]1CN([C@@H](C)CO)C(=O)c2c(c3ccccc3n2C)-c2ccccc2CO[C@H]1CN(C)Cc1ccc(Oc2ccccc2)cc1 was run?
Answer: inactive

Question: With CCCNC(=O)N(C)C[C@H]1Oc2cc(C#Cc3cccc(F)c3)ccc2S(=O)(=O)N([C@H](C)CO)C[C@H]1C as the compound, how does the cytotoxicity call read?
Answer: inactive

Question: CCCNC(=O)N1C[C@H](O)COC[C@H]2O[C@@H](CC(=O)NCCCN3CCOCC3)CC[C@@H]21 was tested. Which cytotoxicity call did it give?
Answer: inactive

Question: Which cytotoxicity call does the source give for C[C@@H]1CN([C@H](C)CO)C(=O)c2cc(NC(=O)Nc3ccc(F)cc3)ccc2O[C@@H](C)CCCCO[C@H]1CN(C)S(=O)(=O)c1ccc(F)cc1 here?
Answer: active

Question: C[C@@H]1CN([C@H](C)CO)C(=O)c2cc(NC(=O)C3CC3)ccc2O[C@@H]1CN(C)Cc1ccc2c(c1)OCO2 was tested. Which cytotoxicity call did it give?
Answer: inactive

Question: C[C@H]1CN([C@@H](C)CO)C(=O)c2cccc(NC(=O)c3ccc(-c4nccs4)cc3)c2O[C@H]1CN(C)Cc1ccc(-c2ccccc2)cc1 was tested. Which cytotoxicity call did it give?
Answer: inactive

Question: For CCN1C(=O)S/C(=C\C(=O)O)C1=O, which cytotoxicity call is on record?
Answer: inactive

Question: With CN1CCN(C2=Nc3cc(Cl)ccc3Nc3ccccc32)CC1 as the compound, how does the cytotoxicity call read?
Answer: inactive

Question: With C[C@H](CO)N1C[C@H](C)[C@@H](CN(C)C(=O)Nc2ccc(C(F)(F)F)cc2)OCCCC[C@H](C)Oc2ccc(NS(=O)(=O)c3cn(C)cn3)cc2C1=O as the compound, how does the cytotoxicity call read?
Answer: inactive

Question: C[C@@]1(O)N(CC(=O)O)C(=O)OC12CCCCC2 was tested. Which cytotoxicity call did it give?
Answer: inactive

Question: How did the cytotoxicity call turn out when C[C@H]1CN([C@@H](C)CO)C(=O)c2cccc(NC(=O)c3nc4ccccc4s3)c2O[C@H]1CN(C)Cc1ccc(Oc2ccccc2)cc1 was run?
Answer: active

Question: For C[C@H]1CC/C=C\[C@H]2O[C@@]34C=CCN(CCN5CCOCC5)C(=O)[C@H]3N(CCCO)C(=O)[C@@H]4[C@@H]2C(=O)O1, which cytotoxicity call is on record?
Answer: inactive

Question: How did the cytotoxicity call turn out when COc1ccc(NC(=O)N(C)C[C@H]2OCCCC[C@H](C)Oc3ccc(NS(=O)(=O)c4ccc(C)cc4)cc3C(=O)N([C@H](C)CO)C[C@@H]2C)cc1 was run?
Answer: inactive

Question: For Cn1cnc(CCNC(=O)C[C@@H]2CC[C@H]3[C@@H](COC[C@H](O)CN3C(=O)Nc3ccc(Cl)cc3)O2)c1, which cytotoxicity call is on record?
Answer: inactive

Question: Which cytotoxicity call does the source give for CC[C@@H](C)c1ccc(NC(=O)c2ccc(N(CC)CC)cc2)cc1 here?
Answer: inactive

Question: Which cytotoxicity call does the source give for COc1ccc(N2CCN(c3nc(NCCO)nc(N4CCOCC4)n3)CC2)cc1 here?
Answer: inactive

Question: With C[C@@H]1CCCCO[C@@H](CN(C)Cc2ccccc2)[C@H](C)CN([C@H](C)CO)C(=O)c2cc(NC(=O)Nc3ccccc3)ccc2O1 as the compound, how does the cytotoxicity call read?
Answer: active

Question: Which cytotoxicity call does the source give for CN(C)Cc1cn(CC[C@H]2CC[C@@H](NS(=O)(=O)c3ccccc3)[C@@H](CO)O2)nn1 here?
Answer: inactive

Question: With Cc1cc(C(=O)Nc2cccc3c2O[C@@H](CN(C)Cc2ccc(C(=O)O)cc2)[C@@H](C)CN([C@H](C)CO)C3=O)n(C)n1 as the compound, how does the cytotoxicity call read?
Answer: inactive

Question: C[C@@H]1CN([C@H](C)CO)C(=O)c2cc(NC(=O)Nc3ccc(F)cc3)ccc2O[C@@H](C)CCCCO[C@@H]1CN(C)S(=O)(=O)c1ccccc1 was tested. Which cytotoxicity call did it give?
Answer: inactive

Question: C=CCOC(=O)[C@@H]1[C@@H]2C=C[C@]3(O2)[C@H](C(=O)N(CC=C)Cc2ccccc2)N(c2cccc(Cl)c2CO)C(=O)[C@@H]13 was tested. Which cytotoxicity call did it give?
Answer: inactive

Question: With CC(=O)Nc1ncc([N+](=O)[O-])s1 as the compound, how does the cytotoxicity call read?
Answer: inactive

Question: Which cytotoxicity call does the source give for Nc1ncccc1F here?
Answer: inactive

Question: For CNC(=O)C[C@H]1CC[C@H]2[C@@H](COC[C@H](O)CN2C(=O)Nc2ccc3c(c2)OCO3)O1, which cytotoxicity call is on record?
Answer: inactive

Question: Which cytotoxicity call does the source give for C[C@H](CO)N1C[C@H](C)[C@@H](CN(C)Cc2ccc(C(=O)O)cc2)Oc2ccc(NC(=O)Nc3ccc(C(F)(F)F)cc3)cc2C1=O here?
Answer: inactive

Question: Which cytotoxicity call does the source give for Cc1ccc(S(=O)(=O)N(C)C[C@H]2Oc3cc(C#Cc4ccncc4)ccc3S(=O)(=O)N([C@H](C)CO)C[C@@H]2C)cc1 here?
Answer: active

Question: How did the cytotoxicity call turn out when C[C@H](CO)N1C[C@H](C)[C@@H](CN(C)C(=O)C2CCCCC2)OCCCC[C@H](C)Oc2ccc(NC(=O)NC3CCCCC3)cc2C1=O was run?
Answer: inactive

Question: Which cytotoxicity call does the source give for CC(C)COCC(CN(Cc1ccccc1)c1ccccc1)N1CCCC1.Cl (stereo not drawn) here?
Answer: active

Question: How did the cytotoxicity call turn out when C[C@H]1CN([C@@H](C)CO)C(=O)c2cc(C#CCN(C)C)cnc2O[C@@H]1CN(C)S(=O)(=O)c1cn(C)cn1 was run?
Answer: inactive

Question: CCS(=O)(=O)N1CC[C@]2(CC1)CN([C@@H](CO)c1c2c2ccc(cc2n1C)OC)C(=O)c1cccc(c1)F was tested. Which cytotoxicity call did it give?
Answer: inactive

Question: Which cytotoxicity call does the source give for Cn1c(=O)c2cc(S(=O)(=O)NCCC(=O)NC3CCCC3)ccc2n(C)c1=O here?
Answer: active

Question: For C[C@H](CO)N1C[C@H](C)[C@H](CN(C)S(=O)(=O)c2ccccc2)Oc2c(NS(=O)(=O)c3cccs3)cccc2C1=O, which cytotoxicity call is on record?
Answer: inactive

Question: Which cytotoxicity call does the source give for COc1ccc(S(=O)(=O)Nc2ccc3c(c2)C(=O)N([C@@H](C)CO)C[C@H](C)[C@@H](CN(C)S(=O)(=O)c2cn(C)cn2)O3)cc1 here?
Answer: inactive

Question: With COc1ccccc1C(=O)Nc1ccc2c(c1)C(=O)N(C)[C@@H]1CC[C@H](CC(=O)NCCc3ccncc3)O[C@H]1CO2 as the compound, how does the cytotoxicity call read?
Answer: inactive

Question: For NS(=O)(=O)c1ccccc1, which cytotoxicity call is on record?
Answer: inactive

Question: How did the cytotoxicity call turn out when C[C@H]1CN([C@@H](C)CO)C(=O)c2cc(C#Cc3ccccc3F)cnc2O[C@H]1CN(C)S(=O)(=O)c1ccccc1F was run?
Answer: inactive

Question: With CC(C)CC#Cc1ccc2c(c1)O[C@H](CN(C)CC1CCOCC1)[C@@H](C)CN([C@H](C)CO)S2(=O)=O as the compound, how does the cytotoxicity call read?
Answer: inactive

Question: For C[C@H]1CCCCO[C@@H](CN(C)C(=O)Nc2cccc3ccccc23)[C@@H](C)CN([C@@H](C)CO)C(=O)c2cc(NC(=O)c3ccncc3)ccc2O1, which cytotoxicity call is on record?
Answer: inactive

Question: COc1ccc(CN(C)C[C@H]2OCCCC[C@H](C)Oc3ccc(NC(=O)Nc4ccc(F)cc4)cc3C(=O)N([C@H](C)CO)C[C@H]2C)cc1 was tested. Which cytotoxicity call did it give?
Answer: active

Question: How did the cytotoxicity call turn out when NC(=O)NCc1ccccn1 was run?
Answer: inactive

Question: COc1ccc(NC(=O)Nc2cccc3c2O[C@@H](CN(C)Cc2ccc(C(F)(F)F)cc2)[C@H](C)CN([C@@H](C)CO)C3=O)cc1 was tested. Which cytotoxicity call did it give?
Answer: inactive

Question: Which cytotoxicity call does the source give for C=CCN1C(=O)[C@]2(O[C@H](CCO)[C@@H]([Si](C)(C)c3ccc(OC)cc3)[C@@H]2C)c2cc(N3C(=O)c4cccc5cccc3c45)ccc21 here?
Answer: active

— the antibiotic and cytotoxicity screens of Wong et al. (2023)
